Source: PubChem
NSD2 HMT inh: NSD2 (human) methyltransferase inhibition. O96028. NSD2 peptide methylation, AlphaScreen, 120 min. inhibition, % at 12.5 µM. actives 0.54% (n = 310,000). AID 743445; in the data active = inhibition above about 50%
Env fusion inh: inhibitors of HIV Env-mediated cell fusion; HeLa-JRFL Env/CEM21 cell fusion, luciferase; inhibition, % at 12.3 µM; actives 1.1% (n = 360,000); AID 651610;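 active = mean replicate inhibition score of at least 50 and every replicate individually at or above 50; inconclusive = only one of the two criteria met; inactive = mean below 50 and not all replicates reaching 50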
ALR inh: human ALR oxidase inhibition via reduced H2O2; actives 3.8% (n = 290,000); purified ALR, DTT oxidation, H2O2 HRP-luminol luminescence; inhibition, % (concentration not given with the values); P55789;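 active = mean replicate inhibition above about 79%, with every replicate also reaching it, limit read from the data; inconclusive = only one of the two criteria met; inactive = mean below limit and not every replicate reaching it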
Target sequence (P55789 whole entry, looked up): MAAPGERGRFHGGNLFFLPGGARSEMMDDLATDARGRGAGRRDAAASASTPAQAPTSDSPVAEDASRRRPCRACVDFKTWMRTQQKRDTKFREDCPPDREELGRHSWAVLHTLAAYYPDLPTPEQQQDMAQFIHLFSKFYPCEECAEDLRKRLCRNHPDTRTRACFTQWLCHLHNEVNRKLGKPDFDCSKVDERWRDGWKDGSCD
PglD inh: inhibitors of Campylobacter jejuni PglD acetyltransferase; purified PglD enzyme, DTNB colorimetric CoA detection; inhibition, % at 12.5 µM; actives 0.098% (n = 360,000); AID 602405; in the data active = inhibition above about 16%, passing the limit was not always enough; inconclusive = no clear call, values can overlap the other calls
CFTR F508del cor: correctors of CFTR F508del function in bronchial epithelial cells; actives 0.36% (n = 350,000); activity (quench increase), % at 7.58 µM; CFBE cells, YFP halide quenching; stimulated with forskolin plus potentiator P3; % fluorescence drop versus neutral controls; AID 720511;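 active = mean added fluorescence quench of at least 8% versus neutral control, with both replicates also reaching 8%; inconclusive = only one of the mean or replicate conditions met; inactive = mean below 8% and not both replicates reaching 8%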;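 also: cells transiently co-express mutant CFTR-F508del with the halide-sensitive YFP; corrector assay measuring rescue of mutant channel to the surface after 24 h compound exposure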
Casp6 inh: blocks human caspase-6 cleavage activity; AID 686996; purified caspase-6, Z-VEID-R110 cleavage fluorescence; actives 0.53% (n = 350,000); inhibition, % at 12.5 µM; P55212;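 active = mean inhibition across replicates at least about 35%, with every replicate also reaching that limit, limit read from the data; inconclusive = only one of the two criteria met; inactive = neither criterion met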
Target sequence (P55212 24-179 limits assumed): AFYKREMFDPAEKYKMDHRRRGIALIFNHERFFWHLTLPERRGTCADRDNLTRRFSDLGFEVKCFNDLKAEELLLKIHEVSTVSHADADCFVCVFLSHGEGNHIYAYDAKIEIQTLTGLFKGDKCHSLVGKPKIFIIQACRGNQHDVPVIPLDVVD
Target sequence (P55212 194-293 limits assumed): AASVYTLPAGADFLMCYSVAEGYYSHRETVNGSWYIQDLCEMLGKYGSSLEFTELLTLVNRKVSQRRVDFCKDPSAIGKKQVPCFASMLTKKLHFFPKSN
Large screens that a line does not name were inactive; [ ] = dose if it differs, or a comment. Rows were chosen to be rich in hits. Some 4.1% of all compounds tested hit in one or more screens of this group.

CC(=O)Nc1ccc(SCCN2CC[C@@H](O)CCC2=O)cc1	none (no result: NSD2 HMT inh)
COc1ccccc1-n1c(SCC(=O)Nc2cccc3ccccc23)nc(O)cc1=O	ALR inh 97.9 (no result: Env fusion inh, CFTR F508del cor, Casp6 inh)
Cc1nnc(SCC(=O)N/N=C/c2cc(Cl)c(O)c(Cl)c2)s1	ALR inh 82 (no result: CFTR F508del cor, Casp6 inh)
Clc1ccc(CSc2nnc(-c3cccnc3)n2Cc2ccco2)c(Cl)c1	ALR inh 97.0 (no result: NSD2 HMT inh, PglD inh, CFTR F508del cor, Casp6 inh)
C=CCn1c(SCC(=O)Nc2ccccc2C)nc2sc(C)c(C)c2c1=O	none (no result: Env fusion inh, CFTR F508del cor, Casp6 inh)
C[C@H](CO)N1C[C@H](C)[C@H](CN(C)Cc2ccccc2)OCCCC[C@H](C)Oc2ccc(NC(=O)NC3CCCCC3)cc2C1=O	none (no result: NSD2 HMT inh, ALR inh)
Cc1ccc2nc(-c3ccc(Br)o3)oc(=O)c2c1	ALR inh 89 (no result: CFTR F508del cor, Casp6 inh)
O=C(Nc1n[nH]c(=S)s1)c1ccco1	none (no result: NSD2 HMT inh, ALR inh)
COc1cccc(CN2CCC(n3nccc3NC(=O)CCOc3ccccc3)CC2)c1O	ALR inh 93.7 (no result: Env fusion inh, CFTR F508del cor, Casp6 inh)
O=C(C[C@H]1CC[C@H](NC(=O)C2CCOCC2)[C@@H](CO)O1)NCC1CC1	none (no result: NSD2 HMT inh, Env fusion inh, ALR inh, PglD inh)
C[C@@H]1CN([C@H](C)CO)S(=O)(=O)c2ccc(-c3ccccc3)cc2O[C@H]1CN(C)Cc1ccccc1	Env fusion inh 55[16.7 µM] (no result: NSD2 HMT inh, ALR inh, PglD inh, Casp6 inh)
Cc1ccc(-c2nnn(CC(=O)N(CC3CCCO3)C(C(=O)NCC3CCCO3)c3ccc(F)cc3)n2)o1 (stereo unspecified)	none (no result: Env fusion inh, PglD inh, CFTR F508del cor, Casp6 inh)
COC(=O)CSc1nnc(C)c(=O)[nH]1	none (no result: Env fusion inh, CFTR F508del cor, Casp6 inh)
Cc1ccc(Cl)cc1NC(=O)C1CCCC1	none (no result: Env fusion inh, ALR inh, PglD inh, CFTR F508del cor, Casp6 inh)
C[C@H](CO)N1C[C@H](C)[C@H](CN(C)C(=O)Nc2cc(F)ccc2F)Oc2cc(C#CC3CC3)ccc2S1(=O)=O	none (no result: NSD2 HMT inh, ALR inh, PglD inh, Casp6 inh)
CC(C)(C)NC(=O)CSc1nnc(-c2ccccc2)c(-c2ccccc2)n1	none (no result: NSD2 HMT inh, Env fusion inh, CFTR F508del cor, Casp6 inh)
COc1ccccc1C(=O)Nc1ccc2c(c1)C(=O)N(C)C[C@H](OC)[C@@H](C)CN(C)[C@@H](C)CO2	none (no result: NSD2 HMT inh, ALR inh)
Cc1cccc(CCNC(=O)C2CCCN(S(=O)(=O)c3cnc[nH]3)C2)c1 (stereo unspecified)	none (no result: NSD2 HMT inh)
CCN(CCCNC(=O)COc1cc(=O)n(CC)c2ccccc12)c1ccccc1	ALR inh 99.0 (no result: CFTR F508del cor, Casp6 inh)
CC(C)c1nnc(NC(=O)c2sc3ccccc3c2Cl)s1	ALR inh 98 (no result: Env fusion inh, PglD inh, CFTR F508del cor, Casp6 inh)
S=c1[nH]nc(-c2ccccc2Cl)n1/N=C/C=C/c1ccco1	none (no result: ALR inh)
COc1ccccc1NC1=C(N2CCCCC2)C(=O)c2ccccc2C1=O	NSD2 HMT inh 93.2 (no result: Env fusion inh, PglD inh, CFTR F508del cor, Casp6 inh)
CN(C)c1ccc(C(=O)N2CCCC(N3CCN(Cc4ccc5c(c4)OCO5)CC3)C2)cc1 (stereo unspecified)	ALR inh 97
COc1ccc(S(=O)(=O)Nc2ccc3c(c2)C(=O)N([C@H](C)CO)C[C@@H](C)[C@@H](CN(C)Cc2ccc(C(F)(F)F)cc2)OCCCC[C@H](C)O3)cc1	Env fusion inh 74[16.7 µM] (no result: NSD2 HMT inh, ALR inh)
COc1ccc(-c2nc(C#N)c(NCc3ccc(C)cc3)o2)cc1OC	none (no result: Env fusion inh, CFTR F508del cor, Casp6 inh)
O=C(NC(=S)NCc1ccncc1)c1ccccc1	ALR inh 94
CCOc1ccc(-c2cc(CCCC(=O)Nc3cccc(OC)c3)no2)cc1	Env fusion inh 75.7 (no result: NSD2 HMT inh)
Nc1ccc(-c2nc3ccc(N)cc3[nH]2)cc1	ALR inh 98.5 (no result: PglD inh)
O=C(N/N=C/c1ccc(F)cc1)c1cccc(NC(=O)c2ccc(F)cc2)c1	none
CCOc1ccc(NC(=O)COc2ccc(N3CC(C(N)=O)CC3=O)cc2)cc1 (stereo unspecified)	none (no result: Env fusion inh, ALR inh)
O=C(O)/C=C\C(=O)Nc1ccccc1C#Cc1ccc(Br)cc1	ALR inh 98 (no result: CFTR F508del cor, Casp6 inh)
O=C1N[C@@H](Cc2ccccc2)COCc2cn(nn2)CC[C@H]1Cc1ccccc1	none (no result: NSD2 HMT inh, ALR inh, PglD inh, CFTR F508del cor)
COc1ccc(NC(=O)N(C)C[C@H]2Oc3c(NC(=O)C4CCCCC4)cccc3C(=O)N([C@@H](C)CO)C[C@H]2C)cc1	none (no result: NSD2 HMT inh, ALR inh, Casp6 inh)
CCCCc1cc(=O)oc2c(CN(C)C)c(O)ccc12	ALR inh 94 (no result: CFTR F508del cor, Casp6 inh)
COCC(=O)N1C[C@@H](C)[C@H](OC)CN(C)C(=O)c2ccc(NC(=O)c3ccc(OC)cc3)cc2OC[C@H]1C	none (no result: NSD2 HMT inh, ALR inh, PglD inh, Casp6 inh)
CC1=Nc2cc(C(=O)NCC3CCCO3)ccc2Sc2ccc(Br)cc21 (stereo unspecified)	CFTR F508del cor 13 (no result: ALR inh)
C/C(=N/NC(=O)c1sc(NS(=O)(=O)c2ccc(C)cc2)nc1C)c1sc(N)nc1C	ALR inh 99 (no result: PglD inh)
C[C@@H]1CN([C@H](C)CO)C(=O)Cc2cc(NC(=O)Cc3cn(C)c4ccccc34)ccc2O[C@@H]1CN(C)C(=O)Nc1ccccc1	none (no result: NSD2 HMT inh, ALR inh)
COc1ccc(N(C)S(=O)(=O)c2cccc(C(=O)NCC(c3cccs3)N(C)C)c2)cc1 (stereo unspecified)	Casp6 inh 40 (no result: PglD inh)
CCOc1cc(-n2cnnn2)c(OCC)cc1NC(=O)c1cnccn1	none (no result: CFTR F508del cor, Casp6 inh)
COc1ccccc1NC(=O)N[C@@H]1C=C[C@H](CC(=O)N[C@H](C)c2ccccc2)O[C@H]1CO	Env fusion inh 95[16.7 µM] (no result: NSD2 HMT inh, ALR inh)
Cc1ccc(S(=O)(=O)NCc2ccccc2)cc1C(=O)N1CCCCCCC1	Env fusion inh 66
CC(C)NC(=O)N1C[C@H]2[C@@H](c3ccccc31)[C@@H](CO)N2C(=O)c1ccc(F)cc1	none (no result: NSD2 HMT inh, Env fusion inh, ALR inh)
Cc1ccc2c(c1)c1c(n2C)-c2[nH]ncc2CC1	ALR inh 94 (no result: CFTR F508del cor, Casp6 inh)
COc1cc(/C=N\N=C2/SC(CC(=O)O)C(=O)N2c2ccc(O)cc2)ccc1O (stereo unspecified)	ALR inh 99.5 (no result: Env fusion inh, PglD inh, CFTR F508del cor, Casp6 inh)
COc1ccc2c3c(n(C)c2c1)[C@H](CO)N(C(=O)NC(C)C)CC31CN(C(C)=O)C1	none (no result: NSD2 HMT inh, Env fusion inh, ALR inh, PglD inh, Casp6 inh)
CCOCCCNS(=O)(=O)c1ccc(NC(=O)c2ccc(OC)c([N+](=O)[O-])c2)cc1	none (no result: PglD inh)
NS(=O)(=O)c1ccc(N/N=C/c2ccc[nH]2)c([N+](=O)[O-])c1	ALR inh 96.7 (no result: PglD inh)
Cc1cc(C(=O)CN2CCN(CC(=O)Nc3cccc(F)c3)CC2)c(C)n1C1CC1	none (no result: Env fusion inh)
Cn1c(-c2ccccc2)cnc1SCC(=O)N1CCCCC1	ALR inh 99.9 (no result: Env fusion inh, CFTR F508del cor, Casp6 inh)
C[C@@H]1CN([C@@H](C)CO)C(=O)c2ccccc2-c2ccccc2CO[C@@H]1CN(C)C(=O)c1ccccc1	none (no result: NSD2 HMT inh, Env fusion inh, ALR inh)
O=C1Nc2ccc(Br)cc2/C1=C/C(=O)c1ccccc1	none (no result: NSD2 HMT inh, ALR inh, PglD inh)
CCc1ccc(N2CC(C(=O)Nc3ccccc3N3CCCC3)CC2=O)cc1 (stereo unspecified)	CFTR F508del cor 9.2 (no result: ALR inh)
Nc1nnc(SCc2ccc(F)cc2)s1	none (no result: CFTR F508del cor, Casp6 inh)
COc1cccc(NC(=S)Nc2ccc(O)cc2)c1	ALR inh 99
O=C1[C@H]2[C@@H](c3ccc(Cl)cc3)N3C(=O)N(c4cccc(Br)c4)C(=O)[C@@]3(Cc3ccc(Cl)cc3)[C@H]2C(=O)N1C1CCCCC1	Env fusion inh 82 (no result: NSD2 HMT inh)
